Source: the supplement of paper PMC11732987, “Enantioselective OTUD7B fragment discovery through chemoproteomics screening and high-throughput optimisation” (Communications Chemistry, 2025)

Columns and labels:
Test in all cases: log2 ratio of Biotin-Ahx-Ub-VS probe labelling (fragment/DMSO); higher = less target engagement (more negative = stronger competition), active = hit call of the paper (q ≤ 0.05, log2 ratio ≤ -1)
Details in all cases: compound concentration: 200 uM; treatment time: 3 h
[1] = biological target: USP34 (UniProt Q70CQ2)
Outline: (§1)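 Labelled DUBs from HEK293T lysate were NeutrAvidin-enriched, digested with LysC and trypsin, and run by diaPASEF LC-MS/MS. Before that, each 495 µg sample in Tris/CHAPS/IGEPAL buffer with protease inhibitors was treated in triplicate with fragment at 200 µM or vehicle for 3 h, then with Biotin-Ahx-Ub-VS at 0.5 µM final for 1 h. Values are average log2 ratios of fragment over vehicle by unpaired t-test, based on global-median-normalised Spectronaut label-free quantities from proteins with ≥2 unique peptides.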

[2] = biological target: T1, USP36 (UniProt Q9P275)
T1 sequence (whole entry): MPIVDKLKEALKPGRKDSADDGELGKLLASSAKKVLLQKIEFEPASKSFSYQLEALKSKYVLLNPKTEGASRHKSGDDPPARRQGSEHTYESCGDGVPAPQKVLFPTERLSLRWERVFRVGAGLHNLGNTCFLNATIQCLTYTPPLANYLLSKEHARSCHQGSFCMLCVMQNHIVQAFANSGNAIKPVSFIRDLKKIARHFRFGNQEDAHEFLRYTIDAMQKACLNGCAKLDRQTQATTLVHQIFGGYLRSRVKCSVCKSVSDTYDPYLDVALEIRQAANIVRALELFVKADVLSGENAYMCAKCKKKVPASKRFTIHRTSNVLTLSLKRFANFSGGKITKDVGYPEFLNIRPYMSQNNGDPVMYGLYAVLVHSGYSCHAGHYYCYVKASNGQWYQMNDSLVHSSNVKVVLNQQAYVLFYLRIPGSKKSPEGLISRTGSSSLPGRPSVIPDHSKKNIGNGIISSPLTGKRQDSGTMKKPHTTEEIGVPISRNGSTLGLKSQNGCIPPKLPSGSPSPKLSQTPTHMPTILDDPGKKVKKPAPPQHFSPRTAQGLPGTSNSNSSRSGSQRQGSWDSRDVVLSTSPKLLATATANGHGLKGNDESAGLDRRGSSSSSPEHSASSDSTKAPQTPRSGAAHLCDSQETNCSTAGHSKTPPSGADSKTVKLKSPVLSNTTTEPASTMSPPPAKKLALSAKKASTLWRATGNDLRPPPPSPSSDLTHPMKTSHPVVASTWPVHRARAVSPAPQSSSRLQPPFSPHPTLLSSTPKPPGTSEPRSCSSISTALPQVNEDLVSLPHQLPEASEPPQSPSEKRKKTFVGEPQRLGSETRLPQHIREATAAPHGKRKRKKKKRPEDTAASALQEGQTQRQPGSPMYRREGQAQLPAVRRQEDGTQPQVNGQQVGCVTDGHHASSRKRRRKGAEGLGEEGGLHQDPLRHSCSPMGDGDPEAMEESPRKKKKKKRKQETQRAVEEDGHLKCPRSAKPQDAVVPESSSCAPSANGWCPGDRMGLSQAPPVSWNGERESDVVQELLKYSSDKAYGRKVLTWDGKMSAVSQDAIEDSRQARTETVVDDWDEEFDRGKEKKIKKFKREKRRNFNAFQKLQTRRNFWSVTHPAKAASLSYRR
Outline: as §1

[3] = biological target: T2, USP38 (UniProt Q8NB14)
T2 sequence (whole entry): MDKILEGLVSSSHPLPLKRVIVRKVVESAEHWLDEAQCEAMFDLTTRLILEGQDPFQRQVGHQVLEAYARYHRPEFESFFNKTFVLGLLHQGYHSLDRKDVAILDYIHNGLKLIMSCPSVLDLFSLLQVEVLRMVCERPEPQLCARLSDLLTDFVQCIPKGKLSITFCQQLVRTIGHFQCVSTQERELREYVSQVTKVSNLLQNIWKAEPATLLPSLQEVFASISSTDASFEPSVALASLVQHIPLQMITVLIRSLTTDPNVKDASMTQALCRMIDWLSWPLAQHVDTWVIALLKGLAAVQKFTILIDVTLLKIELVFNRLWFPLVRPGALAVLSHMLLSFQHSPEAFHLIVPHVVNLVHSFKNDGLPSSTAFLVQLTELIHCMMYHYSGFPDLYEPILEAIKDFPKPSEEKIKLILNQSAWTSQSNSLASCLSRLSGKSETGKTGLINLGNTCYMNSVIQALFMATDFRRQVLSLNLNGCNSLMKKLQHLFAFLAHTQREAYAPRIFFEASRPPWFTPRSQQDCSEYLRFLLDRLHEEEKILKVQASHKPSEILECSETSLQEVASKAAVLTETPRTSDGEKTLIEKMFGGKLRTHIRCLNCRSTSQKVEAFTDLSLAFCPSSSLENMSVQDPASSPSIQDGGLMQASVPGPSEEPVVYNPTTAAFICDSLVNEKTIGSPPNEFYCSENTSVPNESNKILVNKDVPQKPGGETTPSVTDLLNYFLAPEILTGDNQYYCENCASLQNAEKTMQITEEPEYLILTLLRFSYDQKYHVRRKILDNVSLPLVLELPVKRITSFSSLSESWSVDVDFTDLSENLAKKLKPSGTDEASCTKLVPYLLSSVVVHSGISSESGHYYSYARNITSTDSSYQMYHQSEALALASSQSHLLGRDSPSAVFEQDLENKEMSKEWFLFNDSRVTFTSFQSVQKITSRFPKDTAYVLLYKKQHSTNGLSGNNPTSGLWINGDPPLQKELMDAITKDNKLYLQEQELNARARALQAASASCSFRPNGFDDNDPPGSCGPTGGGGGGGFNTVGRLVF
Outline: as §1

[4] = biological target: T3, USP39 (UniProt Q53GS9)
T3 sequence (whole entry): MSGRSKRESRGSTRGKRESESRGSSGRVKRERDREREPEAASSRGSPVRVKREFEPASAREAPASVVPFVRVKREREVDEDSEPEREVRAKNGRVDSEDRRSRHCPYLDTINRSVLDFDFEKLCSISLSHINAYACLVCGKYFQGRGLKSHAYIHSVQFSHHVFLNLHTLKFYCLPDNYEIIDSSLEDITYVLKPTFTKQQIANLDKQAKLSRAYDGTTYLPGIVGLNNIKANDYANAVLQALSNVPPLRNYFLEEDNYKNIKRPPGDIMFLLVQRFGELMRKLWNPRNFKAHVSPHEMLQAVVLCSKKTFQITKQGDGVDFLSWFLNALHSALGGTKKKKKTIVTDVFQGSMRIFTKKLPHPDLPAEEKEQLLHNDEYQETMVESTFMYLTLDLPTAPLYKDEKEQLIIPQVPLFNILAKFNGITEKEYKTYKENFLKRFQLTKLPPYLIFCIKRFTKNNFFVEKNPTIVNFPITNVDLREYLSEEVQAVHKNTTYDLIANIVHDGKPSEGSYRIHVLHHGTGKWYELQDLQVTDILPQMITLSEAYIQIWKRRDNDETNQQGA
Outline: as §1

[5] = biological target: T4, USP4 (UniProt Q13107)
T4 sequence (whole entry): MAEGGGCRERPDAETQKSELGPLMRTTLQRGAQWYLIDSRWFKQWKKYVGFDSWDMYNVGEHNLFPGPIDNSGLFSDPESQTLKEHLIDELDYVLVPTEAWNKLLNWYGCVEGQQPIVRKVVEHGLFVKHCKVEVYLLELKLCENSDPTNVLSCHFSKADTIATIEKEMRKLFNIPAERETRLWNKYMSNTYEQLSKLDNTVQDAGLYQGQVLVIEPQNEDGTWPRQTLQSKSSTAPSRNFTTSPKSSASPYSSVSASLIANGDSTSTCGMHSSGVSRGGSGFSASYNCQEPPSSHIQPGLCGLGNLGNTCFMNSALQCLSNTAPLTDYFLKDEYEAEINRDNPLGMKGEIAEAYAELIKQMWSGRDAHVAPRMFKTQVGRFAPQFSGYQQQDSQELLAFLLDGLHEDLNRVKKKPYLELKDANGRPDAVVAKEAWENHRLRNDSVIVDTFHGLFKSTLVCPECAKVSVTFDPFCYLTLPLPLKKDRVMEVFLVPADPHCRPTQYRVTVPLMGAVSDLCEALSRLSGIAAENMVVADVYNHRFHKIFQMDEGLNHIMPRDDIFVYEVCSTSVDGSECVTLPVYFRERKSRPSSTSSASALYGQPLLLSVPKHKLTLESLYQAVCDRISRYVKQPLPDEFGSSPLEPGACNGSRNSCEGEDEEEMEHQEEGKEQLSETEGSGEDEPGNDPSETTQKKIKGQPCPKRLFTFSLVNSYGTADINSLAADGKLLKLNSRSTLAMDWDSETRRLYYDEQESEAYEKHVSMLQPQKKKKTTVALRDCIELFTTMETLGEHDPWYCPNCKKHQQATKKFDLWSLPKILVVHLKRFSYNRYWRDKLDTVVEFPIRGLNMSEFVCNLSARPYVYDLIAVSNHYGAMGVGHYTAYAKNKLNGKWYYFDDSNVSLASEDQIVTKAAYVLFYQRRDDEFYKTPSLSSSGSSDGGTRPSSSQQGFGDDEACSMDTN
Outline: as §1

Measured: log2 ratio of Biotin-Ahx-Ub-VS probe labelling

USP34, sequence (Q70CQ2 whole entry, the tested form may be a part): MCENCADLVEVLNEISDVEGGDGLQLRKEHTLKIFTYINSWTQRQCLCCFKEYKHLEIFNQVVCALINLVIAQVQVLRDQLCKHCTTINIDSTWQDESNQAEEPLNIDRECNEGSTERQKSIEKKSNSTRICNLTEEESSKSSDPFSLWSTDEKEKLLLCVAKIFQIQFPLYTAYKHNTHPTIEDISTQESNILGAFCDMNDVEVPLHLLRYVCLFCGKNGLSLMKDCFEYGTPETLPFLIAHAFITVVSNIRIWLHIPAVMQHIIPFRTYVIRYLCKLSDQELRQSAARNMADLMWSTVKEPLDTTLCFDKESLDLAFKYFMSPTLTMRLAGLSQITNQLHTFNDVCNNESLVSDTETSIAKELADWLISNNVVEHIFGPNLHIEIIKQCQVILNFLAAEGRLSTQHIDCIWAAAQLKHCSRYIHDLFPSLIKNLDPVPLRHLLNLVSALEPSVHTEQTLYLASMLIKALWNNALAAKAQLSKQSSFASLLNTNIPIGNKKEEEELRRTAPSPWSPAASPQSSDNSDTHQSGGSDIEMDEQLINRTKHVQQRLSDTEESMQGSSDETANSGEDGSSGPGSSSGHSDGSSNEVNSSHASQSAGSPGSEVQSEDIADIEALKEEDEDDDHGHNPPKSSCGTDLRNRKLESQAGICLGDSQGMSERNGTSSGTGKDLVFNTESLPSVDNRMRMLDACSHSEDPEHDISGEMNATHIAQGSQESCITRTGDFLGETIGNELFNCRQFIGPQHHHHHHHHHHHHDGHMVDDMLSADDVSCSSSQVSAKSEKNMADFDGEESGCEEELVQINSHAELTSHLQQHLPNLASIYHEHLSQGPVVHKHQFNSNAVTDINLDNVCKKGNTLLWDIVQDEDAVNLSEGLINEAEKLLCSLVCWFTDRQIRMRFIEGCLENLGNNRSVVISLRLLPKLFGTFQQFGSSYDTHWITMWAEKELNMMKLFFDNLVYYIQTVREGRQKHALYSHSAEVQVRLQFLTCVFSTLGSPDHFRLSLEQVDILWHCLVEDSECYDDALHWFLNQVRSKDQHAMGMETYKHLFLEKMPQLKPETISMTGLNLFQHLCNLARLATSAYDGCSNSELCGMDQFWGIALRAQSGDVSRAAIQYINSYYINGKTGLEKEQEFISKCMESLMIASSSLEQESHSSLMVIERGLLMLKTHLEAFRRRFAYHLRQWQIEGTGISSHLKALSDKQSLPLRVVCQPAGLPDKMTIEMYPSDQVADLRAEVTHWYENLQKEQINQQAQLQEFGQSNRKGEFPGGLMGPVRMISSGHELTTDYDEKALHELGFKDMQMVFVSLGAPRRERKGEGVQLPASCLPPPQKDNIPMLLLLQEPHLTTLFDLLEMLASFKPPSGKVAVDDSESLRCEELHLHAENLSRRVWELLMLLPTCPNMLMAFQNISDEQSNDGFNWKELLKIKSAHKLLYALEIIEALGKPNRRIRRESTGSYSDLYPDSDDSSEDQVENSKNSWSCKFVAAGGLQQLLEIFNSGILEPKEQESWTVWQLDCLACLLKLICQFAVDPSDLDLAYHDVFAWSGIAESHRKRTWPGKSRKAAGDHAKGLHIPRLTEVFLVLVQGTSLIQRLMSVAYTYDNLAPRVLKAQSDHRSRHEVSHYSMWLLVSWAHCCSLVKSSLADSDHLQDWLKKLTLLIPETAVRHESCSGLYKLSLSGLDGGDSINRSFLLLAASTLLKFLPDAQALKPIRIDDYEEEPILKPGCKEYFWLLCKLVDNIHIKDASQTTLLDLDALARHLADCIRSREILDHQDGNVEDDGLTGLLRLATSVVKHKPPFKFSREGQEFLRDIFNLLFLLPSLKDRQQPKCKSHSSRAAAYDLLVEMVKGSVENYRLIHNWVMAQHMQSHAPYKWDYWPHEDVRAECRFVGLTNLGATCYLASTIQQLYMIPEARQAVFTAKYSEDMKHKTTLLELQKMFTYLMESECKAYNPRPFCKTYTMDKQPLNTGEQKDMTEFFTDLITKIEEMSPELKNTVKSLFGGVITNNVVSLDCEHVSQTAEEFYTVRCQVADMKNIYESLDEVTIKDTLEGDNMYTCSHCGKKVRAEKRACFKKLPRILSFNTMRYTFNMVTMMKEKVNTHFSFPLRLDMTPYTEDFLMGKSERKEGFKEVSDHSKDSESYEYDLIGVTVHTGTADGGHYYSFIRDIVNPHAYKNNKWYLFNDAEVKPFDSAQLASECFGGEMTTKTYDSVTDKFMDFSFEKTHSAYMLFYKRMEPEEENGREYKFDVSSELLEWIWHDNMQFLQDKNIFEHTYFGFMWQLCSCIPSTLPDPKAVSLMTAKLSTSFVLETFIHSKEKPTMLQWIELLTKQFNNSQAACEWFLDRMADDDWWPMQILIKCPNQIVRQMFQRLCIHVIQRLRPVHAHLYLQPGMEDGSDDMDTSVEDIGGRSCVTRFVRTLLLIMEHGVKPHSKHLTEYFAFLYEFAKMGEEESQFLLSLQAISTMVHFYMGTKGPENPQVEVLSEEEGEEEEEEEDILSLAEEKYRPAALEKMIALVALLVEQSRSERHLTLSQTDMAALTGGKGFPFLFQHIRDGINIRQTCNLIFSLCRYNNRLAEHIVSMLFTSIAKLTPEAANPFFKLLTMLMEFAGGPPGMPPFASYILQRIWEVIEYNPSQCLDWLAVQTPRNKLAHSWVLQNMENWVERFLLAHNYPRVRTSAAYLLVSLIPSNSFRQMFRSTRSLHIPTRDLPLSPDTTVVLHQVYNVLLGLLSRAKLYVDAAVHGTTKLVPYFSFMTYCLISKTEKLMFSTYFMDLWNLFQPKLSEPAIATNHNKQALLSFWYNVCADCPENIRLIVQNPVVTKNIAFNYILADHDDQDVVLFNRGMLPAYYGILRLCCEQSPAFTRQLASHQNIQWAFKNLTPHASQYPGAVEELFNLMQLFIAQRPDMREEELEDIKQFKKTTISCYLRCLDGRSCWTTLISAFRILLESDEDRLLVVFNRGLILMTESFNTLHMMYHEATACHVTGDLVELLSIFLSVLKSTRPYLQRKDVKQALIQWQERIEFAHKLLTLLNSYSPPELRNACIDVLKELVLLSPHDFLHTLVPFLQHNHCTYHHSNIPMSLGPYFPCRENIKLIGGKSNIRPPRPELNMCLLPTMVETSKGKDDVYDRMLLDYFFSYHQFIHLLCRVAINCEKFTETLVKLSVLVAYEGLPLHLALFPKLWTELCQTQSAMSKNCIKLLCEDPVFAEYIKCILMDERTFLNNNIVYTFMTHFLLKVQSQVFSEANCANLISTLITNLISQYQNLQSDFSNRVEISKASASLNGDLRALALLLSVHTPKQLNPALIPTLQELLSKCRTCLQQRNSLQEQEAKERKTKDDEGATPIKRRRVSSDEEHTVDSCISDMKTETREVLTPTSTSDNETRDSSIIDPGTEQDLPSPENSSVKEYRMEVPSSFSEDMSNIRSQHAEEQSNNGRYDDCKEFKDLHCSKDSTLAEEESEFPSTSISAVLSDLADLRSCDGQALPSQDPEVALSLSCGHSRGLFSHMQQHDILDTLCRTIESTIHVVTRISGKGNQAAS

O=C(CCl)Nc1ccccc1C(F)(F)F
inactive: [1] -0.296 | [2] 0.187 | [3] -0.0183 | [4] 0.198 | [5] -0.1
